# Hit rate of the full screen: of about 39,000 compounds, about 3,300 (8.5%) were called active. The sample as a whole holds a higher share of actives than the screen did.
# System: HepG2
# Test: cytotoxicity call (relative viability < 0.9)
# Conditions: 10 µM
row,Compound,cytotoxicity call
1,C[C@@H](N)Cc1ccco1,inactive
2,NCCc1ccc(O)cc1 [listing 2 of 2 here],inactive
3,O.O=P1(N(CCCl)CCCl)NCCCO1 (stereo not drawn),inactive
4,Clc1ccc(Cl)cc1,inactive
5,[N-]=[N+]=Nc1ccccc1C[C@]1(C(N)=O)N=C(c2ccc(OCCCO)cc2)O[C@H]1c1ccccc1N=[N+]=[N-],inactive
6,Cc1ccc2c(CCN)c(C)n(C)c2c1,active
7,OC[C@H]1O[C@@H](Oc2ccc(/C=C/c3cc(O)cc(O)c3)cc2O)[C@H](O)[C@@H](O)[C@@H]1O,inactive
8,CN[C@@H]1[C@@H](O)[C@@H](O[C@@H]2[C@@H](O)[C@H](O[C@H]3O[C@H](CN)CC[C@H]3N)[C@@H](N)C[C@H]2N)OC[C@]1(C)O.CN[C@@H]1[C@@H](O)[C@@H](O[C@@H]2[C@@H](O)[C@H](O[C@H]3O[C@H]([C@@H](C)N)CC[C@H]3N)[C@@H](N)C[C@H]2N)OC[C@]1(C)O.CN[C@@H]1[C@@H](O)[C@@H](O[C@@H]2[C@@H](O)[C@H](O[C@H]3O[C@H]([C@@H](C)NC)CC[C@H]3N)[C@@H](N)C[C@H]2N)OC[C@]1(C)O,inactive
9,C[N+](C)(C)C[C@H]1CCC[C@@H]1O,inactive
10,CN(C)[C@@H](CN)c1cn(C)c2ccccc12,inactive
11,CC(=O)O[C@H]1C[C@@H](OC(C)=O)C(C)(C)[C@@H]2C[C@@H](OC(C)=O)[C@]3(C)[C@H](CC[C@@]4(C)[C@H](c5ccoc5)C[C@H]5O[C@@]534)[C@@]12C,inactive
12,COc1ccc(C=O)cc1,inactive
13,Cc1ccc(OC(=O)N(C)C[C@H]2OCc3ccccc3-c3c(n(C)c4ccccc34)C(=O)N([C@@H](C)CO)C[C@@H]2C)cc1,active
14,CCN(Cc1ccc(Cl)nc1)C(=C[N+](=O)[O-])NC,inactive
15,CC1(C)C(O)CC(=O)C2(C)C1CC(=O)C1(C)C2CCC2(C)C(c3ccoc3)OC(=O)C3OC321 (stereo not drawn),inactive
16,CC(C)c1ccc2c(c1O)CCC1C3=C(CCC21C)C(=O)OC3 (stereo not drawn),inactive
17,O=C(C1CCCC1)N1C[C@@H]2CCNC[C@@H]21,inactive
18,COc1cccc(C2(N)CCCC2)c1,inactive
19,CCC1(C2=NCCN2)Cc2ccccc2O1.Cl (stereo not drawn),inactive
20,NCCc1c[nH]c2ccccc12,inactive
21,CC(=O)O[C@H]1C[C@@H]2CC[C@@H]3[C@H](CC[C@@]4(C)[C@H]3C[C@H]([N+]3(C)CCCCC3)[C@@H]4OC(C)=O)[C@@]2(C)C[C@@H]1[N+]1(C)CCCCC1,inactive
22,Cc1cc([C@@H](C#N)c2ccc(Cl)cc2)c(Cl)cc1NC(=O)c1cc(I)cc(I)c1O,inactive
23,COc1ccc2c3c([nH]c2c1)C(C)=NCC3,inactive
24,N[C@H]1CNC(=O)C1,inactive
25,C#CC1(O)CCC2C3CCC4=CC(=O)CCC4(C)C3CCC21C (stereo not drawn),active

row,Compound,cytotoxicity call
1,O=[N+]([O-])c1ccc(N(CCO)CCO)c2c1no[n+]2[O-],active
2,O=C1NC2(CCNCC2)C[C@@H]1c1ccncc1,inactive
3,CCC(CC)C(=O)N[C@@H]1[C@@H]2CNC[C@@H]21,inactive
4,C#CC1(O)C=CC2C3CCC4=CC(=O)CCC4C3CCC21CC (stereo not drawn),inactive
5,Cc1cc2c(C(C)C)c(O)c(O)c(C=O)c2c(O)c1-c1c(C)cc2c(C(C)C)c(O)c(O)c(C=O)c2c1O [listing 2 of 2 here],active
6,Cc1cc2c(C(C)C)c(O)c(O)c(C=O)c2c(O)c1-c1c(C)cc2c(C(C)C)c(O)c(O)c(C=O)c2c1O [listing 1 of 2 here],inactive
7,CN1CCN([C@@H](CN)c2ccc3c(c2)OCO3)CC1,inactive
8,N#C[C@H](O[C@@H]1O[C@H](CO)[C@@H](O)[C@H](O)[C@H]1O)c1ccc(O)cc1,inactive
9,O=C1O[C@H]2CN[C@@H]1C2,inactive
10,CNCC(O)c1ccc(O)cc1.CNCC(O)c1ccc(O)cc1.O=C(O)C(O)C(O)C(=O)O (stereo not drawn),inactive
11,O=C(O)CN1C[C@@H]2C(NC(=O)c3ccno3)[C@H]2C1 (stereo partly drawn),inactive
12,CC(=O)Nc1ccc(CCN)cc1,inactive
13,C[C@H]1CN([C@@H](C)CO)C(=O)CCCn2nncc2CO[C@@H]1CN(C)C(=O)Oc1ccc2ccccc2c1,inactive
14,NCCc1ccc(O)cc1 [listing 1 of 2 here],inactive
15,CN(C)[C@@H]1C(=O)[C@@H](C(N)=O)C(=O)[C@@]2(O)C(=O)[C@H]3C(=O)c4c(O)ccc(Cl)c4[C@@](C)(O)[C@H]3C[C@@H]12,inactive
16,OCc1ccco1,inactive
17,O=c1ccc(=O)[nH][nH]1,inactive
18,C[As](C)SC[C@H](NC(=O)CC[C@H](N)C(=O)O)C(=O)NCC(=O)O,inactive
19,O=C1NCc2cnnn2-c2ccccc21,inactive
20,CCOC(OCC)P(=O)(O)CCCN,inactive
21,CC(C)=CCCC1(C)C=Cc2c(O)c3c(c(CC=C(C)C)c2O1)OC12C(=CC4CC1C(C)(C)OC2(CC=C(C)C(=O)O)C4O)C3=O (stereo not drawn),inactive
22,Nc1ccc(-c2ccccc2)cc1,inactive
23,COC(=O)[C@@]1(Cc2ccccc2N=[N+]=[N-])N=C(c2ccc(OCCCO)cc2)O[C@H]1c1ccccc1CN=[N+]=[N-],inactive
24,N[C@@H](C(=O)O)c1cc(=O)[nH]o1,inactive
25,COc1cc2c(cc1OC)C1CC(=O)C(CC(C)C)CN1CC2 (stereo not drawn),active

row,Compound,cytotoxicity call
1,CNc1ccccc1C(=O)O,inactive
2,CN1CCN(Cc2ccc[nH]2)CC1,inactive
3,CC(C)[C@@]1(NC(=O)[C@@H]2C[C@@H]3c4cccc5[nH]cc(c45)C[C@H]3N(C)C2)O[C@@]2(O)[C@@H]3CCCN3C(=O)[C@H](Cc3ccccc3)N2C1=O,inactive
4,COc1cc(C2c3cc4c(cc3C(O)C3COC(=O)C23)OCO4)cc(OC)c1OC (stereo not drawn),active
5,O=C(NC(=O)c1c(F)cccc1F)Nc1cc(Cl)c(OC(F)(F)C(F)C(F)(F)F)cc1Cl (stereo not drawn),active
6,O=C1C2CCN(CC2)C1(CO)CO,inactive
7,COC(=O)[C@@]1(Cc2ccccc2CN=[N+]=[N-])N=C(c2ccc(OCCCO)cc2)O[C@H]1c1ccccc1CN=[N+]=[N-],inactive
8,O=[N+]([O-])c1c(NCCO)ccc2nonc12,inactive
9,NC(=O)c1cn([C@H]2O[C@@H](CO)[C@H](O)[C@@H]2O)c2ncnc(N)c12,active
10,COC(=O)C[C@@H]1CC[C@@H]2NC[C@H](O)COC[C@H]2O1,inactive
11,CCCC(=O)c1c(O)[nH]c(=O)[nH]c1=O,inactive
12,CC(C)c1cc2c(c(O)c1O)C1(C(=O)O)CCCC(C)(C)C1CC2 (stereo not drawn),inactive
13,[N-]=[N+]=NCc1ccccc1C[C@@]1(C(=O)NCCN2CCOCC2)N=C(c2ccc(OCCCO)cc2)O[C@@H]1c1ccccc1N=[N+]=[N-],active
14,C1CCN2C(C3N4CCCCN34)N2C1 (stereo not drawn),inactive
15,CN(C)C(=O)[C@]1(Cc2ccccc2CN=[N+]=[N-])N=C(c2ccc(OCCCO)cc2)O[C@@H]1c1ccccc1N=[N+]=[N-],inactive
16,CN(C)C(=O)C(CCN1CCC(O)(c2ccc(Cl)cc2)CC1)(c1ccccc1)c1ccccc1.Cl,active
17,OCCN1CC2(CCN(c3nccs3)C2)C1,inactive
18,Cl.NCCc1cc(O)c(O)cc1O,inactive
19,COCCCNC(=O)[C@H]1N[C@H]2C[C@@H]1C[C@@H]2F,inactive
20,N[C@@H](Cn1oc(=O)[nH]c1=O)C(=O)O,inactive
21,CCCCCC1C(=O)OC(C)C(NC(=O)c2cccc(NC=O)c2O)C(=O)OC(C)C1OC(=O)CC(C)C (stereo not drawn) [ANTIMYCIN A (A1 shown) ],active
22,CCCC[C@@H](C)[C@@H](OC(=O)C[C@@H](CC(=O)O)C(=O)O)[C@H](C[C@@H](C)C[C@H](O)CCCC[C@@H](O)C[C@H](O)[C@H](C)N)OC(=O)C[C@@H](CC(=O)O)C(=O)O,inactive
23,NCCO.NCCO.O[AsH]O[AsH]O (stereo not drawn),active
